Out of some 53,000 compounds screened, about 900 (1.7%) showed an effect of 50% or more. The full list was thinned out, with strong results kept by preference.

In the test the test system is Mycobacterium tuberculosis. Nature of the test: Cornell - Phenotypic assay to identify agents that inhibit growth of Mycobacterium tuberculosis. The class given is functional. Also noted: scale not given: direction of the effect not stated beside the values. To be noted: 10 mM as filed; unlikely as a test dose.
`CCOc1ccc(NC(=O)c2cc(C)c(C)o2)cc1CO`: the “Percent Effect” value turned out to be 22.28%.

For `CCCC(C)(O)c1cc(C(N)=O)no1` (centres undefined), the “Percent Effect” value is recorded as 45.9%. Take `Cc1ccc(C(O)CNCc2c(C(C)C)nn(C)c2N(C)C)cc1` (centres undefined): the “Percent Effect” value worked out at 104.4%. On to `CN(C)C(=O)C1CN(c2ccncn2)CCN(C2CCOCC2)C1` (centres undefined), for which the “Percent Effect” value is -28.59%.

As to `C=Cn1ncc(CN2C[C@@H]3CCCN3C[C@@H]2CCSC)c1C`, the “Percent Effect” value worked out at -11.11%.

In the case of `COc1c(Br)c(C(=O)NC2CC2)nn1C`, the “Percent Effect” value was 20.51%. To `CCC[C@H]1CN(c2nc(CO)cs2)C[C@@H]1NC(=O)C1CCC1` belongs 52.87%; to `Cn1cc(-c2csc(N3CCCCCC3)n2)cn1`, 18.17%; to `c1ccc(N2CCOCC3(CCCN(c4nccs4)C3)C2)nc1` (centres undefined), 23.66%. Take `Cc1cnc(N2CCOC3(CCCN(C(=O)C(C)C)C3)C2)nc1` (centres undefined): the “Percent Effect” value was 8.771%. As for `Cc1nc(C2CCCNC2)nc2c1CCCN2Cc1ccccn1.Cl.Cl` (centres undefined), the figure is 10.21%; as for `CCN(CCCNC(=O)Nc1ccccc1C(C)C)S(C)(=O)=O`, -25.97%.

As for `CC(C)C[C@H](N)COc1cccc(F)c1Oc1cccc(Cl)c1`, the “Percent Effect” value amounted to 106.7%. As for `CCS(=O)(=O)N1CCc2c(cccc2NC(=O)NCCOC)C1`, the figure is 16.78%; as for `CCN1c2ccc(-c3cncn3CCCn3ccnc3C)cc2CC1C.Cl` (centres undefined), 54.49%; as for `O[C@@H]1C[C@H]2CN(Cc3ccsc3)[C@@H](Cc3ccccc3)CN2C1`, 57.45%.

Consider `Nc1ccnc(-c2cc(NC3CCNCC3)nc3[nH]ccc23)c1`, for which the “Percent Effect” value came out at 11.63%. For the compound `CC(C)NC(=O)C1(Cc2ccccc2-c2cncnc2)CCCNC1` (centres undefined), the “Percent Effect” value is given as -1.5%. For the compound `CCc1ccccc1NCc1nc2[nH]c(C)c(C)c(=O)n2n1`, the “Percent Effect” value is -10.14%. As to `Cc1nnc(C2CCN(c3ccc(F)cc3)CC2)o1`, the “Percent Effect” value was 0.33%. With `CC(C)N1CCO[C@H]2CN(Cc3cc[nH]n3)C[C@H]21.O=C(O)C(F)(F)F.O=C(O)C(F)(F)F`, the “Percent Effect” value was determined as -4.182%. For `CCc1nnc2sc(-c3cc(C(C)C)n[nH]3)nn12`, the “Percent Effect” value is -59.74%. In the case of `CS(=O)(=O)c1cccc(OCC(=O)N2CCCC2c2ccccc2Cl)c1` (centres undefined), the “Percent Effect” value is listed as -2.872%. Take `CCn1ncc2c1CCCC2NCc1cccc2c1OCO2` (centres undefined): the “Percent Effect” value came out at -8.826%. As to `COc1ccc(S(=O)(=O)Nc2cnc(N(C)C)nc2)cc1`, the “Percent Effect” value worked out at -14.34%. In the case of `Cc1ccc(CSc2nc(N)cc(NCCS(=O)(=O)N(C)C)n2)cc1`, the “Percent Effect” value was 52.28%. `O=C(NCCc1cccc(F)c1)C1(n2cnnn2)CCCCC1`: the “Percent Effect” value was 18.95%.

`Cc1cc(O)cc(C2CCCN2C(=O)c2ccn(C)n2)n1` (centres undefined): the “Percent Effect” value was -43.03%. On to `CC(NC(=O)c1cn(CCC2CCCCC2)nn1)c1cnn(C)c1` (centres undefined), for which the “Percent Effect” value is on record as -6.193%. To `CC(c1nnc(-c2ccccc2)o1)N1CCc2cncnc2C1` (centres undefined) belongs -7.255%.

`Cc1ccc(CN2CCc3onc(C(=O)NC(C)C)c3C2)o1.O=C(O)C(F)(F)F`: the “Percent Effect” value is 1.183%. Take `CCc1nnc(CS(=O)(=O)c2ccc(C)c(C)c2)n1C`: the “Percent Effect” value is given as -14.67%. With `O=S(=O)(NC1CCC2(CC1)OCCO2)c1ccccc1Br`, the “Percent Effect” value turned out to be 9.266%. On to `Fc1ccccc1CC1CCN(Cc2cscn2)CC1`, for which the “Percent Effect” value stood at 30.5%. To `CCOc1ccccc1CN(C)C(=O)CN1C(=O)OC[C@@H]1C(C)C` belongs -25.38%.

In the case of `Nc1no[n+]([O-])c1C(=O)NCc1ccccn1`, the “Percent Effect” value was -59.59%. For the compound `O=C(O)C(F)(F)F.c1cc(-c2ccc3c(c2)CCC32CCN(c3nncs3)CC2)ccn1`, the “Percent Effect” value amounted to 20.52%. Regarding `CC(C)(NC(=O)c1coc(COc2cccc(F)c2)n1)C(N)=O`, the “Percent Effect” value is recorded as 8.84%. On to `O=C(Nc1cccc2c1CCCC2)C1CCCN1c1nccs1` (centres undefined), for which the “Percent Effect” value stood at -2.486%. For `Cc1nn(C)c(=O)c2nn(-c3ccc(F)cc3)c(C)c12`, the “Percent Effect” value is given as 2.323%. For `CCOCCN1CCN(CCc2nc3ccccc3c(=O)[nH]2)CC1`, the “Percent Effect” value is given as 106.8%. Regarding `OC1=C2C(=Nc3n[nH]c(O)c3C2c2ccco2)CCC1` (centres undefined), the “Percent Effect” value was 27.79%. Consider `CC(C)n1nc(CN2CCCC2)c2c1CN(CC1CC1)CC2.O=C(O)C(F)(F)F.O=C(O)C(F)(F)F`, for which the “Percent Effect” value is 3.423%.

Regarding `COc1ccc(CN2CC[C@@H]3[C@H]2CCC(=O)N3c2cnn(C)c2)cc1.O=C(O)C(F)(F)F`, the “Percent Effect” value is -0.7852%. As for `CCOc1cccc2c1OCC(C(=O)NS(=O)(=O)c1ccc(Cl)s1)=C2`, the figure is 9.699%; as for `CNC(=O)CNCC1(O)CCCN(Cc2ccc(F)c(F)c2)C1=O` (centres undefined), -12.88%; as for `O=C(NCC(O)c1ccoc1)Nc1cccs1` (centres undefined), 104.6%. With `Cc1csc(C(Cc2ccsc2)NC(=O)c2cc(=O)n(C)c(=O)n2C)n1` (centres undefined), the “Percent Effect” value was -13.69%. As for `O=S1(=O)C[C@@H]2[C@H](C1)N(Cc1cc(Cl)cc(Cl)c1)CCN2CCO`, the “Percent Effect” value is -11.47%. In the case of `CC(=O)N1CCC(C(=O)N2CCC2c2nc(-c3ccc(C)s3)no2)CC1` (centres undefined), the “Percent Effect” value is -6.67%. `Cc1csc(CNC(=O)NCC(O)c2ccccc2)n1` (centres undefined): the “Percent Effect” value is recorded as -28.19%. Take `Nc1nnc(SCC(=O)c2cc3c(cc2Cl)NC(=O)C3)s1`: the “Percent Effect” value is 9.185%.

Regarding `CC1CCCN(C(=O)c2nnn(-c3ccc(C(F)(F)F)cc3)n2)C1` (centres undefined), the “Percent Effect” value is listed as 77.62%. As to `CNc1nc2c(s1)C(c1ccc(F)cc1Cl)CC(=O)N2` (centres undefined), the “Percent Effect” value is recorded as 32.27%.

Regarding `COc1cccc(OCc2cc(C(=O)N3CC(O)C3)n[nH]2)c1`, the “Percent Effect” value is 3.061%. To `COC(=O)CCNC(=O)c1ccoc1CN1c2ccccc2CC1C` (centres undefined) belongs 59.33%. Turning to `Cc1cc(C)nc(N2Cc3cnn(Cc4ccc(F)cc4)c3C2)n1`, the “Percent Effect” value is given as 1.875%. To `O=C(Nc1ccnc2ccnn12)c1ccc(NC2CC2)nc1` belongs -11.01%; to `CN(C)c1ccc(C(=O)N2CCCC2c2cnn(C)c2)cn1` (centres undefined), 5.002%; to `CCOCC(=O)N1C[C@@H]2CC[C@H](Oc3ccccc3)[C@@H]2C1`, -14.06%. With `NC(=O)C1=NC2=NS(=O)(=O)c3ccccc3N2N1Cc1ccc(Cl)cc1`, the “Percent Effect” value was 106.1%. Regarding `Cc1noc(NC(=O)c2ccc(Br)cc2)n1`, the “Percent Effect” value was 106.9%. `Cc1ccc2c(c1)C1(CCNCC1)CN2C(=O)CN(C)C.O=C(O)C(F)(F)F.O=C(O)C(F)(F)F`: the “Percent Effect” value is reported as 0.8832%. For the compound `COc1cc(Oc2cnc3ccccc3n2)ccc1CN1CCCC1`, the “Percent Effect” value is recorded as 89.59%. Regarding `CC1CCN(C(=O)CN2CC(c3nc(C4CC4)no3)C2)CC1.O=C(O)C(=O)O`, the “Percent Effect” value is given as -25.89%. As for `c1csc(N2CCCN(c3ncnc4sccc34)CC2)n1`, the “Percent Effect” value is given as 9.712%. Turning to `COCC1CCCN(C(=O)c2ccc(NC(=O)CC(C)C)c(C)c2)C1` (centres undefined), the “Percent Effect” value is -1.652%. Take `COc1c(CNCc2nnc3n2CCCCC3)c(C)nn1C.Cl`: the “Percent Effect” value was found to be 31.65%.

As to `COC1CCCN(C2CCN(c3cccc(-c4csc(C)n4)c3)CC2)C1` (centres undefined), the “Percent Effect” value was -0.3551%. As for `CC(C)CCc1n[nH]c(C(=O)O)c1I`, the figure is 42.63%. On to `CCn1c(C)nnc1SCCn1cc(-c2nccs2)nn1`, for which the “Percent Effect” value was found to be -8.266%. As for `Cc1ccc(OCCN2CCC(c3nc(C)n4c(C)csc34)CC2)cc1`, the figure is 54.47%; as for `CN1C(=O)C2(CC(=O)Nc3c2cnn3C(C)(C)C)c2ccccc21` (centres undefined), 16.17%; as for `CC(C)c1ccc(NS(=O)(=O)CC2=NC(=O)n3cccc3C2=O)cc1`, 59.8%. To `COCCNC1(c2ccc(Cl)cc2)CCOCC1` belongs -43.32%; to `Cc1ncsc1C(=O)N1CCc2nnc(C3CCCCN3C)n2CC1` (centres undefined), 8.689%. As for `COc1ccc2c(c1)C1(CCN(Cc3nccs3)CC1)N(C)CC2.O=C(O)C(F)(F)F.O=C(O)C(F)(F)F`, the “Percent Effect” value was determined as -9.444%. `COc1ccc(CN(C)C(=O)CCC(=O)c2cccs2)c(OC)c1OC`: the “Percent Effect” value is listed as 32.22%. `Cc1cncc(C2CCN(Cc3ccncc3)CC2)n1`: the “Percent Effect” value is 18.56%. `Fc1cccc(CN2CCC(c3noc(-c4ccccn4)n3)CC2)c1F`: the “Percent Effect” value came to 10.24%. As to `COc1cccc(NC(=O)C(C)Cn2cc(Cl)cn2)c1` (centres undefined), the “Percent Effect” value turned out to be 52.64%. To `O=c1[nH]cc(N2CCCCC2)c(=O)[nH]1` belongs 4.601%. As for `CCS(=O)(=O)N1CCCn2cnc(COc3cccnc3)c2C1.O=C(O)C(F)(F)F`, the figure is 13.68%. Regarding `CN(Cc1cnccn1)S(=O)(=O)c1ccc(C(F)(F)F)nc1`, the “Percent Effect” value is reported as -14.08%.

Take `CCC1(O)CCCN(c2nc(-c3ccccn3)nc3c2c(C)nn3C)C1` (centres undefined): the “Percent Effect” value was determined as 23.24%. `CCN(CC)c1ccc(NS(=O)(=O)c2cncc(F)c2)cn1`: the “Percent Effect” value is 62.74%.

Regarding `Cc1cn2nc(Sc3nnnn3C)sc2n1`, the “Percent Effect” value was -10.32%. Turning to `CCc1sc(-c2nnc(CNC(C)Cn3cccn3)o2)cc1C` (centres undefined), the “Percent Effect” value came out at 50.91%. With `Cc1cn2c(n1)CCC(NC(=O)CCOc1ccccc1F)C2` (centres undefined), the “Percent Effect” value came to -34.23%. To `COc1cccc(NC(=O)N2CC[C@@H]3CN(C)S(=O)(=O)[C@@H]3CC2)c1` belongs -43.46%; to `COc1cc(-n2cc(CCO)cn2)ccc1NC(C)=O`, 12.75%. Regarding `CCOc1cccc(NC(=O)c2cc(C)on2)n1`, the “Percent Effect” value was 7.843%. In the case of `c1ccn(Cc2nnc3n2CCCN(c2cnccn2)C3)c1`, the “Percent Effect” value is listed as -17.01%. As for `CCc1noc(CN2CCN(CC(O)c3ccccc3)CC2)n1` (centres undefined), the “Percent Effect” value was determined as -1.918%. With `CSCCC1c2nc[nH]c2CCN1Cc1ccccc1C#N` (centres undefined), the “Percent Effect” value is given as 19.15%. `COCC(=O)N1CCCC(c2nc(N)ncc2-c2cccc(F)c2)C1` (centres undefined): the “Percent Effect” value was found to be 3.898%. On to `Cc1ccc(NS(=O)(=O)c2cnn(-c3ccccc3)c2)c(C(=O)O)c1`, for which the “Percent Effect” value is listed as 55.25%. Turning to `CCOc1cccc2c1OCC(C(=O)NC(C)Cn1cccn1)=C2` (centres undefined), the “Percent Effect” value was 7.345%. As for `COc1ccc(N2CCC(NCc3csc(C(C)C)n3)CC2)cc1`, the figure is 77.68%; as for `Cc1cc(C(F)F)nn1C(C)C(=O)NCc1nccn1C` (centres undefined), -1.635%; as for `Cc1nccc(C2CN(Cc3ccc(-c4ccccc4C(=O)O)o3)C2)n1`, 19.38%. For the compound `COc1cc(C2Nc3cc(Cl)ccc3C3=NCCN32)ccc1O` (centres undefined), the “Percent Effect” value stood at 80.22%. As for `O=C(O)C(F)(F)F.c1ccc(N2CCCC3(COCCN(c4nccs4)C3)C2)nc1` (centres undefined), the “Percent Effect” value is recorded as 51.66%.

With `O=C(O)CC(O)(CC(=O)O)C(=O)O.c1ccc([C@@H]2CN(Cc3cccnc3)C[C@H]2c2cc[nH]n2)cc1`, the “Percent Effect” value was found to be 51.47%.

The record behind these values is ChEMBL document CHEMBL3988442, “University of Dundee, Small-Polar-MMV Screening Library” (2021).
